Compound activity from PubChem BioAssay.
Most compounds without a hit are left out; they make up all but 4% or so of the library.
RAD52 anneal inh = blocks human RAD52 DNA annealing | P43351 | recombinant RAD52 DNA annealing, FRET fluorescence | inhibition, % at 18.7 µM | 360,000 tested, 0.46% active | AID 651710;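 active means every replicate showing at least 50% inhibition; inconclusive means mean inhibition at least 50% but not in every replicate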
ERAP1 HTS inh = ERAP1 (human) enzyme inhibition; Q9NZ08; recombinant ERAP1, Leu-AMC fluorescence, 60 min; inhibition, % at 10.7 µM; 340,000 tested, 0.15% active;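 active means mean replicate inhibition of at least 30%, or all replicates individually reaching that 30% level; inactive means mean below 30% and not every replicate reaching it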;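 further: 0% = neutral control wells and 100% = L-leucinethiol positive control wells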
MLL AF4-AF9 inh = inhibitors of human MLL-AF4/AF9 interaction. P42568. AlphaScreen, biotin-AF4 peptide binding to FLAG-AF9. inhibition, % at 10 µM. 350,000 tested, 0.47% active. AID 651704;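 active means every replicate reaching a set inhibition limit, whatever the replicate mean, cut at about 25% in these data; inconclusive means mean inhibition reaches that limit but some replicates miss it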;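 further: 0% = plate neutral control median and 100% = total signal loss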
DENV2 CPE = inhibitors of DENV2 cytopathic effect. CPE inhibition, % at 9.99 µM. DENV2-infected cells, cytopathic effect rescue, plate reader. 350,000 tested, 1.7% active; in the data active means CPE inhibition above about 20%, passing the limit was not always enough; inconclusive means no clear call, values can overlap the other calls; tested in BHK-21 cells;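 further: 0% = median of neutral control wells and 100% = median of positive control wells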
FGF22 binding = binders of recombinant human FGF22 by thermal shift; Q9HCT0; SYPRO orange fluorescence; percent of sucrose octasulfate shift, DMSO zero; activity (Tm shift, normalised), % at 9.99 µM; 340,000 tested, 1.5% active;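 active means mean Tm shift, scaled 0 neutral to 100 positive control, at about 1.3% or above, every replicate too, limit read from the data; inconclusive means no clear call, values can overlap the other calls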
Starred values were filed as active, the others as inactive.

For COCCNC(=O)C[C@@H]1CC[C@H]2[C@@H](COc3ccc(NC(=O)C4CCOCC4)cc3C(=O)N2C)O1 the results were RAD52 anneal inh 2, ERAP1 HTS inh 1, MLL AF4-AF9 inh -2, DENV2 CPE 4 and FGF22 binding 0.
For Nc1ccc(N(CCO)CCO)cc1 the results were RAD52 anneal inh -14, ERAP1 HTS inh -3, MLL AF4-AF9 inh -3, DENV2 CPE 20 and FGF22 binding 0.
`COc1cccc(NC(=O)Nc2ccc3c(c2)C(=O)N(C)C[C@H](OC)[C@H](C)CN(C)[C@H](C)CO3)c1` gave RAD52 anneal inh 89*, ERAP1 HTS inh -3, MLL AF4-AF9 inh 11, DENV2 CPE -9 and FGF22 binding 0.
For O=C(O)C1OC(Oc2cc3oc(-c4ccccc4)cc(=O)c3c(O)c2O)C(O)C(O)C1O (stereo not drawn) the results were RAD52 anneal inh -18, ERAP1 HTS inh 2, MLL AF4-AF9 inh -35, DENV2 CPE inconclusive and FGF22 binding -1.
`COc1ccc(C(=O)NNC(=O)CSc2nnc(C)n2CC2CCCO2)cc1` (stereo not drawn) gave RAD52 anneal inh -8, ERAP1 HTS inh 2, MLL AF4-AF9 inh -1, DENV2 CPE 2 and FGF22 binding 44*.
`COC(=O)[C@@H]1[C@@H](CO)[C@@H]2Cn3c(ccc(C4=CCCCC4)c3=O)[C@@H]2N1CC1CCCCC1` gave RAD52 anneal inh -21, MLL AF4-AF9 inh 4, DENV2 CPE -7 and FGF22 binding 0.
Screening Cc1ccc(S(=O)(=O)Nc2cccc3c2O[C@@H](CN(C)Cc2ccc(C(=O)Nc4ccccc4N)cc2)[C@H](C)CN([C@@H](C)CO)C3=O)cc1 returned RAD52 anneal inh 14, DENV2 CPE -9 and FGF22 binding 0.
Screening Cn1c(SCc2nc3ccccc3c(=O)[nH]2)nc2ccccc21 returned RAD52 anneal inh -2, ERAP1 HTS inh 1, MLL AF4-AF9 inh 0, DENV2 CPE -3 and FGF22 binding 0.
O=C(CCn1cncn1)N1CCCC(N2CCN(c3ccc(F)cc3)CC2)C1 (stereo not drawn) was read as RAD52 anneal inh -8, ERAP1 HTS inh 1, MLL AF4-AF9 inh 0, DENV2 CPE 43* and FGF22 binding 0.
Screening C[C@@H]1CN([C@H](C)CO)C(=O)Cc2cc(NC(=O)c3ccncc3)ccc2O[C@H]1CN(C)C(=O)Nc1ccc(C(F)(F)F)cc1 returned RAD52 anneal inh -3, ERAP1 HTS inh 1, MLL AF4-AF9 inh 1, DENV2 CPE 23* and FGF22 binding 0.
CCCCCCCCCCOC(=O)C[N+](C)(C)C/C=C(/C)Cl was read as RAD52 anneal inh 49, ERAP1 HTS inh 36*, MLL AF4-AF9 inh -10, DENV2 CPE 3 and FGF22 binding 0.
`COc1ccccc1NC(=O)N[C@@H]1CC[C@@H](CCNS(=O)(=O)c2ccc(Cl)cc2)O[C@H]1CO` gave RAD52 anneal inh -8, ERAP1 HTS inh -3, MLL AF4-AF9 inh -1, DENV2 CPE 20* and FGF22 binding 0.
Screening O=C(Nc1cccc(F)c1)N1C[C@@H]2N[C@H](C1)C2c1ccc(-c2ccncc2)cc1 (stereo partly drawn) returned RAD52 anneal inh 6, ERAP1 HTS inh 0, MLL AF4-AF9 inh -3 and DENV2 CPE -4.
Screening C[C@H](CO)N1C[C@H](C)[C@H](CN(C)S(=O)(=O)c2ccc(Cl)cc2)Oc2ccc(NC(=O)Nc3ccc(F)cc3)cc2C1=O returned RAD52 anneal inh 13, ERAP1 HTS inh 1, MLL AF4-AF9 inh -1, DENV2 CPE 10 and FGF22 binding 0.
Screening C[C@@H]1CN([C@@H](C)CO)C(=O)c2cc(NC(=O)NC3CCCCC3)ccc2O[C@H]1CN(C)CC1CCCCC1 returned RAD52 anneal inh -4, ERAP1 HTS inh 4, MLL AF4-AF9 inh 1, DENV2 CPE 0 and FGF22 binding 0.
For COc1cccc(C(=O)N[C@@H](CCSC)c2nc3ccccc3[nH]2)c1 the results were RAD52 anneal inh -10, ERAP1 HTS inh -2, MLL AF4-AF9 inh 2, DENV2 CPE 5 and FGF22 binding 1.
CCc1nn(CC(=O)NCCCN2CCOCC2)c(=O)c2cc3sccc3n12 was read as RAD52 anneal inh -7, ERAP1 HTS inh -1, MLL AF4-AF9 inh 0, DENV2 CPE 1 and FGF22 binding 0.
`C[C@@H]1CN([C@H](C)CO)C(=O)Cc2cc(NC(=O)CCCCCC(=O)Nc3ccccc3N)ccc2O[C@@H]1CN(C)Cc1ccc(C(F)(F)F)cc1` gave RAD52 anneal inh -20, ERAP1 HTS inh 1, MLL AF4-AF9 inh 0, DENV2 CPE 81* and FGF22 binding 0.
`COc1ccc2c3c(n(C)c2c1)[C@H](CO)N(C)CC31CCN(S(=O)(=O)c2cccc(F)c2)CC1` gave RAD52 anneal inh 14, ERAP1 HTS inh 1, MLL AF4-AF9 inh 17 and DENV2 CPE 2.
O=C1NC(=S)SC1=Cc1ccc(Cl)cc1 was read as RAD52 anneal inh -8, ERAP1 HTS inh -1, MLL AF4-AF9 inh -1, DENV2 CPE 22* and FGF22 binding 0.
C[C@@H]1CN([C@@H](C)CO)C(=O)c2cc(NS(=O)(=O)c3ccccc3)ccc2O[C@@H](C)CCCCO[C@@H]1CN(C)C(=O)Nc1ccc(C(F)(F)F)cc1 was read as RAD52 anneal inh 14, ERAP1 HTS inh -3, MLL AF4-AF9 inh -2, DENV2 CPE -13 and FGF22 binding 0.
Screening COc1ccc(C(O)c2ncc(-c3cccc(C(F)(F)F)c3)[nH]2)cc1 (stereo not drawn) returned RAD52 anneal inh -29, ERAP1 HTS inh -1, MLL AF4-AF9 inh -1, DENV2 CPE -3 and FGF22 binding 0.
O=C(Nc1cc2c(cc1[N+](=O)[O-])OCCO2)c1cccnc1 was read as RAD52 anneal inh -11, ERAP1 HTS inh -1, MLL AF4-AF9 inh 2, DENV2 CPE -11 and FGF22 binding 43*.
`COc1ccc(CC(=O)NCC2CCCN(Cc3ccc(OC(F)(F)F)cc3)C2)cc1` (stereo not drawn) gave RAD52 anneal inh -13, ERAP1 HTS inh -3, MLL AF4-AF9 inh 1, DENV2 CPE 20* and FGF22 binding 0.
For Oc1c(C(Nc2ccccn2)c2cccnc2)cc(Cl)c2cccnc12 (stereo not drawn) the results were RAD52 anneal inh -5, ERAP1 HTS inh -2, MLL AF4-AF9 inh 43*, DENV2 CPE 6 and FGF22 binding 0.
S=c1cnc2ccccc2[nH]1 was read as RAD52 anneal inh -14, ERAP1 HTS inh -3, MLL AF4-AF9 inh -1, DENV2 CPE inconclusive and FGF22 binding 43*.
Screening Cc1ccc(SCC(=O)Nc2ccc(-c3nc4ccccc4[nH]3)cc2)cc1 returned RAD52 anneal inh -14, ERAP1 HTS inh 5, MLL AF4-AF9 inh 6, DENV2 CPE 38* and FGF22 binding 0.
Screening C[C@H]1CN([C@@H](C)CO)C(=O)c2cc(C#CCN(C)C)cnc2O[C@@H]1CN(C)Cc1cccc(F)c1 returned RAD52 anneal inh 12, ERAP1 HTS inh 3, MLL AF4-AF9 inh 11, DENV2 CPE -1 and FGF22 binding 0.
